For 91 molecules, survival results are on record in PubChem BioAssay AID463173 (ICCB-Longwood Screening Facility, Harvard Medical School, 2010).

SMILES strings stand for the structures. Among all 52,000 compounds or so, about 4,300 (8.3%) were called active. The list comes from a sample in which actives are over-represented; it also holds similar structures and randomly drawn compounds. Unmarked numbers belong to inactive results. Rule as the data show it: active = survival mostly below about 52% (no sharp cut-off); inactive = mostly above about 56%.

This assay has as its system DeltatarO mutant. Description: growth inhibition of S. aureus wild type versus tarO mutant, primary screen, teichoic acid synthesis inhibitors, RN4220, OD600 (AID 463173). As to conditions: OD600, 18 h, stronger effect = lower value, screened at 18.75 µg/mL (by protocol).
Consider `O=C(NCCc1ccccc1)c1ccc2c(c1)N(Cc1ccccc1Cl)C(=O)c1ccccc1S2`, for which the survival is 94%.

Take `CCOc1ccc(NC(=O)CCS(=O)(=O)c2ccc3c(c2)n(C)c(=O)c(=O)n3C)cc1`: the survival was 87%.

Take `CCCCOc1ccc(CNC(=O)CCCN2C(=O)CSc3c2c(C)nn3-c2ccccc2)cc1`: the survival is 72%.

`COc1ccc(OC)c(C2NC(=O)NC(C)=C2C(=O)Nc2cc(C)cc(C)c2)c1` (stereo unspecified): the survival was 47%.

Consider `CC(=O)c1ccc(NC(=O)CCSc2nc(-c3ccco3)cc(C(F)(F)F)n2)cc1`, for which the survival was 46%.

Take `Cc1ccc(CNC(=O)Cn2c(-c3cccs3)cc3cc(Cl)ccc32)cc1`: the survival was 79%.

For the molecule `CC(C)CCNC(=O)c1ccc2c(c1)NC(=O)C(CS(=O)(=O)Cc1ccc(F)cc1)N2` (stereo unspecified), the survival is 80%.

As to `CN1CCN(CCNC(=O)c2cnn(-c3ccc(Cl)cc3)c2C2CCN(C(=O)OC(C)(C)C)CC2)CC1`, the survival was 69%.

For `CCC(C)(C)N1CC(=O)N(Cc2ccccc2)C(c2ccc(OC)cc2)C1=O` (stereo unspecified), the survival was 78%.

Regarding `CCc1ccc(CNC(=O)CSc2c3c(nc4ccc(Cl)cc24)CCCC3)cc1`, the survival was 63%.

With `Cc1ccc(NC(=O)c2cc(C)nc3c2c(C)nn3-c2cccc(Cl)c2C)c(C)c1`, the survival was -5% (active).

Regarding `Cc1cccc(-c2nc3c4ccccc4n(Cc4cccc(Cl)c4)c(=O)n3n2)c1`, the survival was 97%.

Regarding `COc1ccc(-c2cn3c(n2)sc2cc(C(=O)NCCCc4ccccc4)ccc23)cc1`, the survival was 65%.

Turning to `Cc1cc(C)cc(NC(=O)CCCc2nc(-c3ccccc3Cl)no2)c1`, the survival is 89%.

As to `CC1=C(C(=O)Nc2ccc(Cl)cc2)C(c2cccs2)n2nc(SCc3cccc(C)c3)nc2N1` (stereo unspecified), the survival was 88%.

As for `COc1ccccc1NC(=O)CSC1=Nc2ccccc2C2=NC(CC(=O)NCCc3ccccc3)C(=O)N12` (stereo unspecified), the survival was 85%.

For `CCc1cc(C(=O)NC(C)c2ccccc2)no1` (stereo unspecified), the survival is 60%.

For the molecule `COc1ccc2ncc3c(-c4ccccc4)nn(-c4ccc(C)c(C)c4)c3c2c1`, the survival was 18% (active).

For `CC(=O)c1ccc(N2CCN(S(=O)(=O)c3ccc4[nH]c5c(c4c3)CCCC5)CC2)cc1`, the survival was 64%.

`Cc1ccc(C)c(N2CCN(C(=O)c3cc(S(=O)(=O)N4CCCC4)cn3C)CC2)c1`: the survival was 64%.

In the case of `COC(=O)COc1ccc(C2C(C(=O)OC)=C(C)NC3=C2C(=O)c2ccccc23)cc1OC` (stereo unspecified), the survival is 29% (active).

Take `Cc1ccc(OCc2nc3ccccc3n2CC(C)C)cc1`: the survival was 1% (active).

Consider `CCCN1C(=O)c2[nH]nc(-c3ccccc3)c2C1c1cccc(O)c1` (stereo unspecified), for which the survival was 54%.

Consider `CCOC(=O)c1cnc2cc(-c3ccc(Cl)cc3)nn2c1-c1ccccc1`, for which the survival is 68%.

Turning to `CCOC(=O)c1ccc(N2CCN(c3cccc(Cl)c3)CC2)c(NC(=O)Nc2ccc(Cl)cc2)c1`, the survival is 92%.

Take `CC(C)CN(CC(C)C)c1nc(-c2ccc(Cl)cc2)nc2ccccc12`: the survival was -1% (active).

Consider `COCCNc1nc2c(c(=O)n(C)c(=O)n2C)n1Cc1c(F)cccc1Cl`, for which the survival was 57%.

As for `CCc1ccc(OCC(=O)Nc2cc3oc4ccccc4c3cc2OC)cc1`, the survival was 47% (active).

Turning to `COc1ccccc1NC(=O)C1CCN(S(=O)(=O)c2cn(C)cn2)CC1`, the survival was 69%.

With `O=C(NCc1ccccc1F)c1ccc(CSc2nc3cccnc3n2Cc2ccccc2)cc1`, the survival was 75%.

On to `Cc1cc(C)c(-c2csc(-c3cc4ccccc4oc3=O)n2)cc1C`, for which the survival is 31% (active).

With `COc1ccc(NC(=O)c2sc3nc(-c4cc5ccc(OC)cc5oc4=O)[nH]c(=O)c3c2C)cc1`, the survival was 46% (active).

For the molecule `Cc1nnc(NCc2ccccc2)c2c1nnn2Cc1ccccc1Cl`, the survival is 92%.

For the molecule `COc1ccc(C2=C(C)C(=NCCCN3CCN(c4cc(Cl)ccc4C)CC3)NS2(=O)=O)cc1`, the survival was 59%.

On to `Cc1ccc2nc(-c3ccncc3)c(Nc3ccccc3C)n2c1`, for which the survival is 103%.

Turning to `CCn1c(=O)c2cc(C(=O)NCCc3ccc(OC)c(OC)c3)sc2c2ccccc21`, the survival was 42% (active).

On to `COc1cccc(Cc2nc3ccccc3nc2SCC(=O)N2CCCCC2C)c1` (stereo unspecified), for which the survival was 79%.

As to `Cc1ccc(NC(=O)c2oc3ccccc3c2NC(=O)C2CCCCC2)cc1`, the survival was 2% (active).

In the case of `Cn1c(C(=O)N(Cc2ccccc2)C(C)(C)C)cc2sccc21`, the survival was 109%.

Regarding `Cc1ccc(C)c(N2CCN(S(=O)(=O)c3ccc4c(c3)CC(=O)N4C)CC2)c1`, the survival is 125%.

For `Fc1ccc(Cc2cn3cc(-c4ccccc4)nc3s2)cc1`, the survival is 51% (active).

`Cc1ccc(N(CC(=O)N2CCN(c3cccc(C)c3C)CC2)S(=O)(=O)c2c(C)nn(C)c2C)cc1`: the survival was 75%.

For `COc1cccc(-c2nnn(CCc3nn[nH]n3)n2)c1`, the survival was 84%.

For the molecule `Clc1cccc(-n2cc(-c3ccccc3)c3c(NC4CCCC4)ncnc32)c1`, the survival is 78%.

With `CC(C)Sc1ncc(Cl)c(C(=O)Nc2c(C(=O)Nc3ccccc3)oc3ccccc23)n1`, the survival is 61%.

As to `COc1ccc(NC(=O)C2=C(C)Nc3ncnn3C2c2ccc(O)cc2)cc1` (stereo unspecified), the survival was 101%.

As to `COc1ccc(CCC(=O)NCCc2csc(-c3ccc(C(F)(F)F)cc3)n2)cc1`, the survival is 73%.

On to `CC1CCCCN1C(=O)c1cc(-c2ccccc2)on1` (stereo unspecified), for which the survival is 88%.

Turning to `Cc1nn(-c2ccccc2)c2sc(C(=O)Nc3ccc(Br)cc3)cc12`, the survival was 26% (active).

On to `COc1ccc(CCNC(=O)CCCn2c(=O)c3cccn3c3ccccc32)cc1OC`, for which the survival was 61%.

Regarding `CCc1nc2cccnc2n1-c1ccc(CC(=O)Nc2ccc(C)cc2)cc1`, the survival was 78%.

Consider `O=C(CN1CCN(Cc2ccccc2Cl)C1=O)NCc1ccccc1Cl`, for which the survival was 67%.

Turning to `CCC(Nc1ccc(-c2nc(-c3cccnc3)no2)cc1[N+](=O)[O-])c1ccccc1` (stereo unspecified), the survival was 64%.

Take `Cc1ccc(CNC(=O)CSc2nc3ccsc3c(=O)n2-c2ccc(C(=O)O)cc2)cc1`: the survival is 95%.

Consider `O=C(CSc1cn(CCNC(=O)c2c(F)cccc2F)c2ccccc12)Nc1ccccc1F`, for which the survival was 55%.

Regarding `CCN(C(=O)CSc1nc2ccccc2[nH]1)c1ccccc1`, the survival is 85%.

In the case of `Cc1c(F)cccc1NC(=O)C1CCCN1S(=O)(=O)c1ccc(F)cc1` (stereo unspecified), the survival is 72%.

Regarding `COc1cccc(NC(=O)Cn2cnc3c(nc4n3CCCCC4)c2=O)c1`, the survival is 76%.

For the molecule `Cc1cc2c(cc3c(SCc4ccccc4Cl)nnc(C)n32)o1`, the survival was 49% (active).

Regarding `Cc1ccccc1-c1noc(-c2nnn(-c3ccccc3C)c2N)n1`, the survival is 94%.

For `CN(C(=O)c1c[nH]c2ccc(S(=O)(=O)Nc3cccc(C(F)(F)F)c3)cc2c1=O)C1CCCCC1`, the survival is 72%.

In the case of `CCOc1ccc(-c2nc(-c3ccccc3)c(-c3ccccc3)[nH]2)cc1OCC`, the survival was 142%.

Take `CC(C)(C)c1ccc(S(=O)(=O)c2cnc(SCC(=O)Nc3ccc4c(c3)OCCO4)[nH]c2=O)cc1`: the survival is 120%.

Consider `Cc1ccc(C)c(NC(=O)Nc2csc3c2CCCC3)c1`, for which the survival was 75%.

As to `Cc1cc(C)c(Cn2c3ccccc3c3cnn(CC(=O)N4CCCCCC4)c(=O)c32)c(C)c1`, the survival was 9% (active).

Take `CCc1c(CN2CCN(c3cccc(C)c3C)CC2)csc1C`: the survival was 76%.

Turning to `Cc1ccc(C(=O)/C=C/c2cn(CC(O)CN3CCCCCC3)c3ccccc23)cc1` (stereo unspecified), the survival was 12% (active).

As to `CCCN(C(=O)CCc1nc(-c2ccccc2F)no1)c1ccc(CC)cc1`, the survival was -7% (active).

On to `Cc1ccc(NC(=O)N2CC3CCCN3c3ccccc32)cc1Cl` (stereo unspecified), for which the survival is 62%.

For the molecule `COc1ccc(N(C)C(=O)c2nc(-c3cccc(F)c3)n3c2CCCCC3)c(OC)c1`, the survival is 74%.

For `COCCCNC(=O)c1cc(-c2cccnc2)nc2ccc(S(=O)(=O)N3CCC(C)CC3)cc12`, the survival is 113%.

Turning to `Cc1ccc(C)c(N2CCN(Cc3csc(C)c3C)CC2)c1`, the survival is 77%.

`CCOC(=O)c1ccc(NC(=O)Cn2nc(SC)c(S(=O)(=O)c3ccc(Cl)cc3)c2N)cc1`: the survival was 99%.

Take `O=C(CSc1nccn1Cc1ccccc1)NC1CCCC1`: the survival was 69%.

In the case of `Cc1cccc(NC(=O)C2CCN(S(=O)(=O)c3cccc4nsnc34)CC2)c1C`, the survival is 88%.

`CCOc1ccc(Sc2cc(C(=O)NC(C)c3ccccc3)c3ccccc3n2)cc1` (stereo unspecified): the survival is 75%.

For the molecule `Cc1ccc(S(=O)(=O)c2nc(-c3ccccc3)oc2N2CCCCCC2)cc1`, the survival was 22% (active).

With `Cc1ccc2nc(N3CCN(C(=O)C4COc5ccccc5O4)CC3)sc2c1` (stereo unspecified), the survival was 89%.

On to `COc1ccc(S(=O)(=O)NCCc2nnc3ccc(SCC(=O)Nc4ccc(C(F)(F)F)cc4)nn23)cc1`, for which the survival is 81%.

Consider `COc1ccc(OC)c(CCNC(=O)CCn2c(=O)c3cccn3c3cccnc32)c1`, for which the survival is 84%.

For the molecule `COc1ccc(CNS(=O)(=O)c2cc(Br)cc3c2N(C(C)=O)C(C)C3)cc1` (stereo unspecified), the survival is 131%.

As for `O=C(CN1C(=O)C(c2ccc(F)cc2)=NC12CCCCCC2)Nc1ccccc1Cl`, the survival was 84%.

On to `COc1ccccc1NC(=O)c1ccc(COc2ccc(C)c(C)c2)o1`, for which the survival was 1% (active).

Regarding `CCOc1ccc2c(c1)sc1nc(=O)n(-c3ccc(Cl)c(Cl)c3)c(=O)n12`, the survival was 88%.

In the case of `O=C(CCNS(=O)(=O)c1ccc2c(c1)CCN2C(=O)C1CC1)N1CCN(c2cccc(Cl)c2)CC1`, the survival is 122%.

Regarding `Cc1cccc(CNC(=O)Cn2ccc3cc(S(=O)(=O)N4CCCCCC4)ccc32)c1`, the survival is -5% (active).

Turning to `O=C(CSc1nc2c([nH]c3ccccc32)c(=O)n1-c1ccccc1)N1CCCCCC1`, the survival is 95%.

For the molecule `CCCCOc1ccc(CNC(=O)C2COc3ccc(OC)cc3C2)cc1` (stereo unspecified), the survival is 94%.

For the molecule `CNC(=O)CN1C(=O)COc2ccc(S(=O)(=O)N3CCCCCC3)cc21`, the survival was 91%.

Consider `Cc1nc(C)c(CCNS(=O)(=O)c2ccc(C)c(C)c2)s1`, for which the survival was 97%.

Consider `N#C/C(=C\c1ccc(F)cc1)C(=O)NCC1CCCO1` (stereo unspecified), for which the survival is 68%.
